Among all 5,500 compounds or so, about 2,000 (36%) were called active. Roughly 18% stayed inconclusive and do not appear here. No stated cut-off is given here; in the data, active means normalized growth mostly below about 0.91 (no sharp cut-off); inconclusive means no clear call, values can overlap the other calls; inactive means mostly above about 0.92. Some of the results follow.
Experiment: chemical genetic growth profiling, strain panel (AID 1159580);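 further: tested at 20 µM; growth read once vehicle control cultures reached saturation at 30 °C; 1 = growth at the plate median or of vehicle wells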
Conditions: S. cerevisiae deletion strains, growth OD

Measured: normalized growth

CO[C@H]1/C=C/O[C@@]2(C)Oc3c(C)c(O)c4c(O)c(c5c(nc6cc(C)ccn65)c4c3C2=O)NC(=O)/C(C)=C\C=C\[C@H](C)[C@H](O)[C@@H](C)C(O)[C@@H](C)[C@H](OC(C)=O)[C@@H]1C (stereo not given in full)
inactive: locus YAL021C, strain ccr4, stronger effect = lower value 1.04 | locus YAL026C, strain drs2, stronger effect = lower value 1.04 | locus YAL030W, strain snc1, stronger effect = lower value 1.04 | locus YBL061C, strain skt5, stronger effect = lower value 1.04 | locus YBR009C, strain hhf1, stronger effect = lower value 1.01 | locus YBR023C, strain chs3, stronger effect = lower value 1.05 | locus YBR171W, strain sec66, stronger effect = lower value 1.06 | locus YBR231C, strain swc5, stronger effect = lower value 1.05 | locus YBR279W, strain paf1, stronger effect = lower value 1.03 | locus YCL011C, strain gbp2, stronger effect = lower value 1.05 | locus YCL016C, strain dcc1, stronger effect = lower value 1.03 | locus YCL061C, strain MRC1, stronger effect = lower value 1.04 | locus YCL069W, strain vba3, stronger effect = lower value 1.05 | locus YCR088W, strain abp1, stronger effect = lower value 1.04 | locus YDL005C, strain med2, stronger effect = lower value 1.06 | locus YDL040C, strain nat1, stronger effect = lower value 1.03 | locus YDR001C, strain nth1, stronger effect = lower value 1.04 | locus YDR069C, strain doa4, stronger effect = lower value 1.04 | locus YDR137W, strain rgp1, stronger effect = lower value 0.988 | locus YDR159W, strain sac3, stronger effect = lower value 1.05 | locus YDR195W, strain ref2 1.05 | locus YDR297W, strain sur2, stronger effect = lower value 1.04 | locus YDR334W, strain swr1, stronger effect = lower value 1.03 | locus YDR335W, strain msn5, stronger effect = lower value 1.04 | locus YDR392W, strain spt3, stronger effect = lower value 0.961 | locus YEL003W, strain gim4, stronger effect = lower value 1.04 | locus YEL037C, strain rad23, stronger effect = lower value 1.04 | locus YEL061C, strain CIN8 (second series), stronger effect = lower value 1.04 | locus YER015W, strain faa2, stronger effect = lower value 1.04 | locus YER016W, strain bim1, stronger effect = lower value 1.03 | locus YER111C, strain swi4, stronger effect = lower value 1.05 | locus YER155C, strain BEM2 (second series), stronger effect = lower value 1.02 | locus YFR010W, strain ubp6, stronger effect = lower value 1.04 | locus YGL167C, strain pmr1, stronger effect = lower value 1.04 | locus YGL173C, strain kem1, stronger effect = lower value 1.04 | locus YGL227W, strain vid30, stronger effect = lower value 1.05 | locus YGL240W, strain doc1, stronger effect = lower value 1.03 | locus YGL253W, strain hxk2, stronger effect = lower value 1.06 | locus YHR013C, strain ard1, stronger effect = lower value 1.08 | locus YHR027C, strain rpn1, stronger effect = lower value 1.04 | locus YHR030C, strain SLT2, stronger effect = lower value 1.03 | locus YHR079C, strain IRE1, stronger effect = lower value 1.03 | locus YHR142W, strain chs7, stronger effect = lower value 1.07 | locus YJL092W, strain hpr5, stronger effect = lower value 1.04 | locus YJL095W, strain BCK1 (second series), stronger effect = lower value 1.03 | locus YJL095W, strain BCK1, stronger effect = lower value 0.988 | locus YJL115W, strain asf1, stronger effect = lower value 1.04 | locus YJL129C, strain trk1, stronger effect = lower value 1.06 | locus YJL154C, strain vps35, stronger effect = lower value 1.04 | locus YJL164C, strain tpk1, stronger effect = lower value 1.04 | locus YJL166W, strain qcr8, stronger effect = lower value 1.05 | locus YJL187C, strain SWE1, stronger effect = lower value 1.06 | locus YJR066W, strain TOR1, stronger effect = lower value 0.982 | locus YKL160W, strain elf1, stronger effect = lower value 1.05 | locus YKR026C, strain gcn3, stronger effect = lower value 1.05 | locus YKR091W, strain srl3, stronger effect = lower value 1.04 | locus YLL001W, strain dnm1, stronger effect = lower value 1.08 | locus YLL026W, stronger effect = lower value 1.04 | locus YLL041C, strain sdh2, stronger effect = lower value 1.04 | locus YLR027C, strain aat2, stronger effect = lower value 1.03 | locus YLR113W, strain HOG1, stronger effect = lower value 1.01 | locus YLR221C, strain rsa3, stronger effect = lower value 1.06 | locus YLR258W, strain gsy2, stronger effect = lower value 1.04 | locus YLR262C, strain YPT6 (second series), stronger effect = lower value 1.09 | locus YLR320W, strain mms22, stronger effect = lower value 1.04 | locus YLR342W, strain FKS1, stronger effect = lower value 1.04 | locus YLR357W, strain rsc2, stronger effect = lower value 1.07 | locus YLR370C, strain arc18, stronger effect = lower value 1.04 | locus YLR384C, strain iki3, stronger effect = lower value 1.04 | locus YML120C, strain ndi1, stronger effect = lower value 1.02 | locus YMR058W, strain fet3, stronger effect = lower value 1.03 | locus YMR125W, strain sto1, stronger effect = lower value 1.05 | locus YMR129W, stronger effect = lower value 1.03 | locus YMR205C, strain PFK2, stronger effect = lower value 1.05 | locus YMR231W, strain pep5, stronger effect = lower value 1.04 | locus YNL071W, strain lat1, stronger effect = lower value 1.05 | locus YNL183C, strain NPR1, stronger effect = lower value 0.988 | locus YNL209W, strain ssb2, stronger effect = lower value 1.03 | locus YNL248C, strain rpa49, stronger effect = lower value 1.06 | locus YNL322C, strain KRE1 (second series), stronger effect = lower value 1.05 | locus YNR049C, strain mso1, stronger effect = lower value 1.03 | locus YOR001W, strain rrp6, stronger effect = lower value 1.01 | locus YOR070C, strain gyp1, stronger effect = lower value 1.04 | locus YOR080W, strain dia2, stronger effect = lower value 1.04 | locus YOR083W, strain WHI5, stronger effect = lower value 1.04 | locus YOR106W, strain vam3, stronger effect = lower value 1.1 | locus YOR231W, strain MKK1, stronger effect = lower value 0.989 | locus YOR265W, strain rbl2, stronger effect = lower value 1.03 | locus YOR270C, strain vph1, stronger effect = lower value 1.1 | locus YOR290C, strain snf2, stronger effect = lower value 1.04 | locus YPL051W, strain arl3, stronger effect = lower value 1.02 | locus YPL078C, strain atp4, stronger effect = lower value 1.05 | locus YPL106C, strain sse1, stronger effect = lower value 1.03 | locus YPL240C, strain hsp82, stronger effect = lower value 1.04 | locus YPL256C, strain CLN2, stronger effect = lower value 1.06

Reference: PubChem BioAssay AID1159580 (chemical genetic matrix, 2015)
